Measurements from the supplement of paper PMC6555819.

Assays:
Assay in all cases: PBM binding z-score (relative to random genomic background probes); higher = stronger binding; sequences stand for … in GC…GCGATTGACAGCGTAGAATGAAGG
[1] = system: RARb homodimer (NR concentration 270 nM)
Procedure, shortened: (§1)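 Custom Agilent 4×180K protein-binding microarrays carried double-stranded probes. Their 34-nt variable regions held direct-repeat seeds, single-nucleotide variants, half-site ablations and random human genomic background sequences. Arrays were incubated 1 h with ligand-free nuclear receptor dimers in PBS pH 7.4, 2% milk, 0.02% Triton X-100, 1 mM DTT, 0.2 mg/mL BSA and 0.4 mg/ml salmon testes DNA. Antibodies against each partner (one per run) detected binding, and scanned fluorescence was regression-normalized. Binding z-scores use random background probes as reference.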

[2] = system: RARg:RXRa (NR concentration 270 nM, RXRa partner concentration 90 nM)
Procedure, shortened: as §1

[3] = system: RARg homodimer (NR concentration 270 nM)
Procedure, shortened: as §1

[4] = system: RXRa DBDmut IVT, anti-RXR (DBD mutation: RXRa K156A/R161A, NR concentration 90 nM)
Procedure, shortened: as §1

[5] = system: RXRa homodimer (NR concentration 180 nM)
Procedure, shortened: as §1

[6] = system: THRa:RXRa (NR concentration 90 nM, RXRa partner concentration 90 nM)
Procedure, shortened: as §1

[7] = system: THRa homodimer (NR concentration 90 nM)
Procedure, shortened: as §1

[8] = system: VDR homodimer (NR concentration 270 nM)
Procedure, shortened: as §1

Row | Sequence | PBM binding z-score [1] | PBM binding z-score [2] | PBM binding z-score [3] | PBM binding z-score [4] | PBM binding z-score [5] | PBM binding z-score [6] | PBM binding z-score [7] | PBM binding z-score [8]
1 | CCTAGCAGGCCAATGTGGGTCACTCAAGGCTTGA | 2.16 | 1.23 | 1.02 | -0.341 | 1.15 | 2.63 | -0.567 | -0.0479
2 | GATACAGGGTCAGCTAGAGTCCAGAGTATGGAAA | 3.02 | 5.59 | 4.41 | 1.39 | 4.32 | 2.88 | 0.377 | 1.58
3 | CCTACTGGGCCAAAGGTCATTGTTTCCAATGCTC | 4.48 | 5.41 | 3.97 | 1.26 | 5.82 | 3.29 | 0.832 | 2.26
4 | ATCGAAAGCTCGTGAGGTGAGTATACAGAAAGGC | -0.145 | -0.029 | 0.239 | -0.842 | -0.0851 | 1.52 | 0.723 | -0.704
5 | CCGACTGGGGCAAGGTTGCCATAACGCACAGCCA | 0.376 | 0.327 | 0.556 | -0.586 | 0.107 | 0.0473 | -0.389 | -0.526
6 | TCATATAGGTAAAATGTGAAAGTCGGTGTGGTAA | -0.199 | 0.0549 | -0.0961 | 1.45 | 0.646 | -0.0922 | -0.336 | -0.00299
7 | TAGCCTAGGTCATGCGGGCAAGTATAGTGTCGGC | 3.16 | 4 | 4.38 | 0.563 | 3.03 | 2.89 | 0.9 | 0.528
8 | AGTCATAGTTCATCTAGGTAACGTAAGATATGCT | 2.23 | 3.01 | 3.33 | 2.6 | 2.02 | 2.21 | 0.0435 | 2.02
9 | GCTTGTAGATCAAGGTTAAGATAGACTAAGCTAA | 0.293 | 0.611 | 0.411 | 0.0981 | 1.04 | 1.21 | -0.344 | -0.108
10 | CGTCAAAGTTCAAGGTAAGGTAACAGAAAGCAGC | 3.86 | 5.71 | 5.4 | 4.12 | 4.23 | 4.38 | 1.85 | 2.9
11 | CCGACTGGGGCATTAGGTTACCATAAGCCAGCCC | 0.851 | 0.715 | 0.58 | -0.386 | 0.21 | 0.535 | 0.0828 | -0.601
12 | ATATGTAGGTTAAGGGTCATTCAGGTTGGTTCGC | 4.16 | 4.91 | 3.76 | 2.37 | 6.65 | 3.68 | 2.05 | 4.42
13 | CGAACTAGGTCACTGACAGGACAGTGAATAGTAA | 3.15 | 4.78 | 4.99 | 1.48 | 2.88 | 2.81 | 0.889 | 0.448
14 | TGTCAAAGTTCATAGGTAACGTAAGTATCCACAC | 3.62 | 5.31 | 5.2 | 4.28 | 5.16 | 2.58 | -0.00989 | 4.46
15 | CCTAGTTGGTCACGAGGTCACACACCGGATATGA | 4.65 | 5.36 | 4.66 | 1.84 | 5.19 | 4.43 | 4.41 | 3.84
16 | TTGAGTAGGTTAGTCGGGGCATTCAGCCAACATA | 0.969 | 0.218 | 0.145 | 0.265 | 0.0452 | 1.43 | 0.699 | 1.25
17 | CCAGACAGGTGAATGGTAACTCAGTCTGGTACGC | -0.113 | 0.0397 | 0.189 | -0.0115 | 0.0786 | -0.333 | -0.556 | -0.492
18 | ATCTCTAGGTAAAGAGAGTTCAGTGAATGCAAAT | 1.55 | 0.963 | 1.18 | 1.12 | 0.653 | 1.56 | -0.0506 | 3.67
19 | AGTCAAAGTTCACTAGTTAACGTAAGATTCAGCT | 3.6 | 4.87 | 5.57 | 4.26 | 3.7 | 1.45 | -0.514 | 4.04
20 | TGGATGAGGTTAAAGATCAGGGAACGTGGCGTCG | 1.38 | 2.75 | 1.59 | 1.46 | 4.05 | 2.88 | 1.11 | 1.42
21 | GGAACGAGGGCAAGTTGATAGCGGAGTTTGATGG | 1.43 | 1.28 | 1.74 | 2.31 | 0.823 | 1.13 | 0.118 | 1.73
22 | CCTACTGGGCCAAAGGTCATGGATTCCAATGCTC | 4.97 | 6.18 | 5.26 | 0.383 | 6.66 | 3.73 | 1.02 | 1.54
23 | ACTATTAGTTGACTTAGTGCAACCGATACGACGC | 0.207 | 0.552 | 0.65 | 0.565 | 0.369 | 0.0819 | -0.158 | 0.241
24 | TCAATTAGTTGATTAGGGCAACCGAAACAGCGGA | 0.454 | 0.298 | 0.178 | 0.983 | 0.591 | 0.541 | 0.0743 | 0.229
25 | TCTAGCAGGCCAGAGGGTCCCTCAAGAGGTACGG | -0.677 | -0.337 | -0.396 | -0.214 | -0.191 | -0.666 | -1.29 | -0.908
26 | ACAGACAGGTGAGTTAAGGTAACTCAGCTGGACG | -0.0673 | 0.439 | 0.59 | -0.352 | 0.374 | 4.35 | 1.8 | -0.547
27 | GATACAGGGTCAGCTAGAGGCCACAGTATGGAAA | 3.61 | 7.06 | 5.21 | 0.909 | 4.27 | 3.39 | 0.56 | 0.844
28 | ATCTCTAGGTAAGACTCAGCTCAGTGAAGAACGC | 0.128 | -0.176 | 0.0732 | 0.0476 | -0.204 | 0.124 | 0.524 | 0.3
29 | TCTATCAGGCCAGAGGGTCACTCAAGAGGTACGG | 2.89 | 2.92 | 2.44 | 0.811 | 2.56 | 2.29 | 0.348 | 1.16
